Data reported in PubChem BioAssay (EPA / NIEHS).
Inconclusive results are not listed. The source made the active and inactive calls. How the source made its calls, unless noted: active means hit-call score of the fitted dose curve at least 0.9, where 1 is the maximum; inactive means score below 0.9.

Each molecule was assayed on E-selectin (Homo sapiens) (UniProt P16581) (assay: BSK_3C_Eselectin: BioMAP Diversity Plus: 3C Assay for Eselectin Biomarker Activity (AID 2283015;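 on outcome: cell surface E-selectin protein quantified by ELISA 24 h after dosing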)). Conditions: primary human endothelial cells (HUVEC); actives raise or lower the signal.
Sequence of E-selectin (Homo sapiens) (P16581 whole entry, looked up): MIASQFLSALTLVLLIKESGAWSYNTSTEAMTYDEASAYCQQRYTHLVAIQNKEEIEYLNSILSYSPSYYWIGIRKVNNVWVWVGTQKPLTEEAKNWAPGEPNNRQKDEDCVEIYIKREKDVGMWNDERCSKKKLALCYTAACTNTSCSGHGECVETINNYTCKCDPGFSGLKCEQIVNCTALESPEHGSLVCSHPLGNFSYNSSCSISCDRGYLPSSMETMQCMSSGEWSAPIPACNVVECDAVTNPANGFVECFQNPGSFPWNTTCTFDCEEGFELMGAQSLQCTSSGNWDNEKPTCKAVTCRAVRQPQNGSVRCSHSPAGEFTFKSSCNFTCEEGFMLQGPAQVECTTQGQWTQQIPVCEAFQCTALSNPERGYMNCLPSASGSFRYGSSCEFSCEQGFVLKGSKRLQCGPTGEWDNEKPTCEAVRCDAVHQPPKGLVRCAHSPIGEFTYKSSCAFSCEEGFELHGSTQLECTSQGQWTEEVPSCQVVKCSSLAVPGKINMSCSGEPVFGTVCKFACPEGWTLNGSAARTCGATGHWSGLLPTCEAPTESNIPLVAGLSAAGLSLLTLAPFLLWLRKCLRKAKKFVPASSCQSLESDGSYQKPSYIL
How it was run: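 Primary human umbilical vein endothelial cells (3C system), read 24 h after compound addition; E-selectin measured by ELISA. Bidirectional curve fitting against DMSO baseline; cytotoxicity by parallel SRB total-protein staining.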
In the case of `CC(C)(N=C=O)c1cccc(C(C)(C)N=C=O)c1`, the outcome is reported as “inactive”.
`CC(=O)Nc1ccc(C(=O)CCl)cc1` was tested, and the AC50 was 7.26 µM (active).
For `CC(C)(C)CC(C)(C)c1ccc(OCCOCC[N+](C)(C)Cc2ccccc2)cc1`, the AC50 was 6.62 µM (active).
In the case of `CC=Cc1ccc(OCC)c(O)c1`, the outcome is reported as “inactive”.

These molecules were tested on Interleukin-1 alpha (IL1a), IL1A (gene 3552) (assay: BSK_BE3C_IL1a: BioMAP Diversity Plus: BE3C Assay for Interleukin-1 alpha (IL1a) Biomarker Activity (AID 2283016)). Conditions: primary human bronchial epithelial cells; actives raise or lower the signal.
How it was run: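 Human primary bronchial epithelial cells, 24 h chemical exposure; IL-1a quantified by ELISA, fitted bidirectionally against DMSO. Cytotoxicity assessed in parallel by SRB total-protein staining at the time of measurement.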
In the case of `CC(C)(N=C=O)c1cccc(C(C)(C)N=C=O)c1`, the outcome is reported as “inactive”.
In the case of `CC(=O)Nc1ccc(C(=O)CCl)cc1`, the AC50 is reported as 14.9 µM (active).
`CC(C)(C)CC(C)(C)c1ccc(OCCOCC[N+](C)(C)Cc2ccccc2)cc1` was tested, and the AC50 was 7.26 µM (active).
With `CC=Cc1ccc(OCC)c(O)c1` the outcome was “inactive”.

These molecules were tested on Monocyte Chemoattractant Protein-1 (MCP1), CCL2 (gene 6347) (assay: BSK_3C_MCP1: BioMAP Diversity Plus: 3C Assay for Monocyte Chemoattractant Protein-1 (MCP1) Biomarker Activity (AID 2283017)). Conditions: primary human endothelial cells (HUVEC); actives raise or lower the signal.
How it was run: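 Human umbilical vein endothelial cells (3C system) exposed to chemicals for 24 h; MCP-1 quantified by ELISA against the DMSO baseline with bidirectional fitting, and parallel SRB staining used to assess cytotoxicity.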
`CC(C)(N=C=O)c1cccc(C(C)(C)N=C=O)c1` was tested, and the outcome was “inactive”.
`CC(=O)Nc1ccc(C(=O)CCl)cc1` was tested, and the AC50 was 11.2 µM (active).
For `CC(C)(C)CC(C)(C)c1ccc(OCCOCC[N+](C)(C)Cc2ccccc2)cc1`, the AC50 was 5 µM (active).
`CC=Cc1ccc(OCC)c(O)c1` was tested, and the outcome was “inactive”.

Each molecule was assayed on Monocyte Chemoattractant Protein-1 (MCP1), CCL2 (gene 6347) (assay: BSK_4H_MCP1: BioMAP Diversity Plus: 4H Assay for Monocyte Chemoattractant Protein-1 (MCP1) Biomarker Activity (AID 2283018)). Conditions: primary human endothelial cells (HUVEC); actives raise or lower the signal.
How it was run: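 Human umbilical vein endothelial cells (4H system) exposed to chemicals for 24 h in 96-well format. MCP-1 measured by ELISA; bidirectional fitting against DMSO, with SRB total-protein staining in parallel cultures for cytotoxicity.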
`CC(C)(N=C=O)c1cccc(C(C)(C)N=C=O)c1` was tested, and the outcome was “inactive”.
In the case of `CC(=O)Nc1ccc(C(=O)CCl)cc1`, the AC50 is reported as 9.64 µM (active).
In the case of `CC(C)(C)CC(C)(C)c1ccc(OCCOCC[N+](C)(C)Cc2ccccc2)cc1`, the AC50 is reported as 3.9 µM (active).
`CC=Cc1ccc(OCC)c(O)c1` was tested, and the outcome was “inactive”.

The molecules below were run on Human Leukocyte Antigen - DR isotype (HLADR), HLA-DRA (gene 3122) (assay: BSK_3C_HLADR: BioMAP Diversity Plus: 3C Assay for Human Leukocyte Antigen - DR isotype (HLADR) Biomarker Activity (AID 2283019;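 on outcome: ELISA of cell-surface HLA-DR on HUVEC 24 h after dosing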)). Conditions: primary human endothelial cells (HUVEC); actives raise or lower the signal.
How it was run: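 HUVEC monoculture, HLA-DR measured by ELISA 24 h after chemical dosing. Fitted bidirectionally against DMSO baseline; parallel SRB staining assessed cytotoxicity, with 3C proliferation read by SRB at 48 h.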
`CC(C)(N=C=O)c1cccc(C(C)(C)N=C=O)c1` was tested, and the outcome was “inactive”.
With `CC(=O)Nc1ccc(C(=O)CCl)cc1` the AC50 was 5.06 µM (active).
With `CC(C)(C)CC(C)(C)c1ccc(OCCOCC[N+](C)(C)Cc2ccccc2)cc1` the AC50 was 5 µM (active).
For `CC=Cc1ccc(OCC)c(O)c1`, the outcome was “inactive”.

These molecules were tested on Interleukin-8 (IL8), CXCL8 (gene 3576) (assay: BSK_3C_IL8: BioMAP Diversity Plus: 3C Assay for Interleukin-8 (IL8) Biomarker Activity (AID 2283020)). Conditions: primary human endothelial cells (HUVEC); actives raise or lower the signal.
How it was run: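 Primary human umbilical vein endothelial cells were dosed for 24 h. IL-8 was quantified by ELISA and fitted bidirectionally against DMSO. Cytotoxicity was assessed in parallel cultures by SRB staining at 560 nm.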
For `CC(C)(N=C=O)c1cccc(C(C)(C)N=C=O)c1`, the outcome was “inactive”.
`CC(=O)Nc1ccc(C(=O)CCl)cc1` was tested, and the AC50 was 20 µM (active).
In the case of `CC(C)(C)CC(C)(C)c1ccc(OCCOCC[N+](C)(C)Cc2ccccc2)cc1`, the AC50 is reported as 5 µM (active).
In the case of `CC=Cc1ccc(OCC)c(O)c1`, the outcome is reported as “inactive”.

What follows are molecules tested against human Vitamin D Receptor (VDR), VDR (gene 7421) (UniProt P11473) (assay: ATG_VDR_TRANS: Attagene TRANS-FACTORIAL HepG2 Assay for human Vitamin D Receptor (VDR) (AID 2283022; active means hit-call score of the fitted dose curve at least 0.9, where 1 is the maximum)). Conditions: not given.
Sequence of human Vitamin D Receptor (VDR), VDR (gene 7421) (P11473 whole entry, looked up, the tested form may be a part): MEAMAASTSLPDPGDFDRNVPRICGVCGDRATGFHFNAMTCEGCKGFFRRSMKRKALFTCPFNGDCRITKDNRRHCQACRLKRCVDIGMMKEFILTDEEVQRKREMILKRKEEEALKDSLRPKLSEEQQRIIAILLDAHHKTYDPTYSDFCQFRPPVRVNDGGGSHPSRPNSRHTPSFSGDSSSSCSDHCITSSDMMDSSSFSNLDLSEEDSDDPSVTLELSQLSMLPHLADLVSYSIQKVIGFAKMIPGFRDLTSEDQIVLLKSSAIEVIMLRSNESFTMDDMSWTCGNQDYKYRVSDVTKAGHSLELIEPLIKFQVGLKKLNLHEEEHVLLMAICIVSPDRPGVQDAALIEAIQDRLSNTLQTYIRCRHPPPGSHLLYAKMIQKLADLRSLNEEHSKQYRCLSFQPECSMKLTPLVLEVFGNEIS
How it was run: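 HepG2 cells were transiently transfected with GAL4-UAS reporter units and a chimeric VDR-Gal4 construct, then dosed for 24 hours. Reporter mRNA was quantified by RT-PCR, fluorescent labeling, HpaI digestion and capillary electrophoresis; gain of signal analysed vs DMSO.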
`COC(=O)C=C(C)CCC=C(C)C` was tested, and the outcome was “inactive”.
For `C[C@H]1O[C@@H](O[C@H]2[C@@H](O)C[C@H](O[C@H]3[C@@H](O)C[C@H](O[C@H]4CC[C@@]5(C)[C@H](CC[C@@H]6[C@@H]5C[C@@H](O)[C@]5(C)[C@@H](C7=CC(=O)OC7)CC[C@]65O)C4)O[C@@H]3C)O[C@@H]2C)C[C@H](O)[C@@H]1O`, the outcome was “inactive”.
`CCCCCc1ccco1` was tested, and the outcome was “inactive”.
`C#CC(C)(O)CC(C)C` (configuration not stated) was tested, and the outcome was “inactive”.
`CCCCCCCCN1CCCC1=O` was tested, and the outcome was “inactive”.
For `C[Si]1(C)O[Si](C)(C)O[Si](C)(C)O1`, the outcome was “inactive”.
`O=C1OC(=O)c2c(Br)c(Br)c(Br)c(Br)c21` was tested, and the outcome was “inactive”.
`OCC(O)c1ccccc1` (configuration not stated) was tested, and the outcome was “inactive”.
`CN1CCOCC1` was tested, and the outcome was “inactive”.
With `CCCCCCCCCCCCCCN(CCO)CCO` the outcome was “inactive”.
`CC(=O)Nc1ccc(C(=O)CCl)cc1` was tested, and the outcome was “inactive”.
In the case of `CCCCCC(=O)CC`, the outcome is reported as “inactive”.
For `COC(=O)c1ccc(OC)cc1`, the outcome was “inactive”.
`CCCC(O)C(O)CO` (configuration not stated) was tested, and the outcome was “inactive”.
In the case of `CC(O)C1CCCCC1` (configuration not stated), the outcome is reported as “inactive”.
For `CCCC(C)C(O)CC` (configuration not stated), the outcome was “inactive”.
In the case of `CC(=O)C(C)O` (configuration not stated), the outcome is reported as “inactive”.
With `OCCOCCN1CCN(C2=Nc3ccccc3Sc3ccccc32)CC1` the outcome was “inactive”.
For `FC(F)(F)COCC(F)(F)F`, the outcome was “inactive”.
With `CCc1ccc(O)cc1` the outcome was “inactive”.
`CC=Cc1ccc(OCC)c(O)c1` was tested, and the outcome was “inactive”.
In the case of `CC(=O)O[C@@H]1CC2CCC1(C)C2(C)C` (some centres not stated), the outcome is reported as “inactive”.
In the case of `COC(=O)c1ccc(C)cc1C1=NC(C)(C(C)C)C(=O)N1` (configuration not stated) (tested in a mixture with another compound), the outcome is reported as “inactive”.
